Only some compounds are listed: those with a hit (about 2.9% of all), similar ones and a draw of the others.
POLK inh = qHTS for Inhibitors of Polymerase Kappa; DNA polymerase kappa (Homo sapiens), Q9UBT6; purified Pol kappa, fluorescent DNA synthesis assay, 10 min; Potency, µM (titrated, usually from 107 µM), inactives show at the top dose activity, negative = inhibition, usual class: inhibitors; hit rate 0.53% among 400,000; note: potency is the fitted concentration of half-maximal effect; % is set by controls: 0 for no effect and ±100 for the full control effect
Target sequence (Q9UBT6 whole entry, looked up): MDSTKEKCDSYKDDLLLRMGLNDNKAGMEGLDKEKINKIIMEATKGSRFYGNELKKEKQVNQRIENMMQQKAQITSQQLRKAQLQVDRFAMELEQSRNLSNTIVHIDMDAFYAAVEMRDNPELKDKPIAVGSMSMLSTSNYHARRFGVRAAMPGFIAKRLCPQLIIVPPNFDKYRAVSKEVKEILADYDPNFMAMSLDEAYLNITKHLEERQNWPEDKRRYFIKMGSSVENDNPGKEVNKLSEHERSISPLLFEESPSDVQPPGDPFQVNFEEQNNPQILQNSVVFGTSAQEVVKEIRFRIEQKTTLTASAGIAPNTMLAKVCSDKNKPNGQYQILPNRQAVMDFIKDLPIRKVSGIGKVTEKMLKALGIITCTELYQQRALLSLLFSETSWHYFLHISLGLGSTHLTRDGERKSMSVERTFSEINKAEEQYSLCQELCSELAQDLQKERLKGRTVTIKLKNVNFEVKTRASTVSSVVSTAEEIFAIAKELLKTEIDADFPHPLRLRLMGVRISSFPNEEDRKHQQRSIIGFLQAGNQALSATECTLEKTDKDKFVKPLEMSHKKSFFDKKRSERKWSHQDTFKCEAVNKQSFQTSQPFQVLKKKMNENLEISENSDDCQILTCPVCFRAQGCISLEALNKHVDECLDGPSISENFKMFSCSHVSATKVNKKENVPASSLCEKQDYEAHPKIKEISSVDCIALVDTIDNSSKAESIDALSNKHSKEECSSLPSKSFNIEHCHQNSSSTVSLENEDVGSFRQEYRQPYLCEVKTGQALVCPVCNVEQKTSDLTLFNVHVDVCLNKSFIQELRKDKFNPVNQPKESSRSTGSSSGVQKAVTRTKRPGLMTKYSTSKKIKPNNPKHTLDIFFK
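Pol kappa 10 nM + cpd, 15 min RT; start w/ substrate 50 nM final; fluorescence kinetic read, 0 and 10 min. Neg ctrl: buffer, no enzyme.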
ALOX12 inh = Primary qHTS assay for inhibitors of human arachidonate 12S-lipoxygenase (ALOX12): Round 2. Polyunsaturated fatty acid lipoxygenase ALOX12 (Homo sapiens), P18054. purified 12hLO, xylenol orange hydroperoxide absorbance. Potency, µM (highest dose often 108 µM), inactives show top-dose activity change, negative = inhibition, actives largely listed as inhibitors. hit rate 1.1% among 580,000. AID 1671190, 2021; note: potency is the fitted concentration of half-maximal effect; % is set by controls: 0 for no effect and ±100 for the full control effect
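Purified human 12hLO at 150 nM in 25 mM Hepes, 0.01% Triton X-100, pH 7.0, preincubated 15 min at room temperature with compound. Reaction started with 40 uM arachidonic acid, 30 min at room temperature. Hydroperoxide measured by Fe-xylenol orange, 573/405 nm absorbance ratio.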
POLH inh = qHTS for Inhibitors of Polymerase Eta | DNA polymerase eta (Homo sapiens), Q9Y253 | recombinant Pol eta, fluorescent DNA replication assay | Potency, µM (top dose mostly 114 µM), inactives show top-dose activity change, negative = inhibition, usual class: inhibitors | hit rate 1.2% among 390,000; note: potency is the fitted concentration of half-maximal effect; % is set by controls: 0 for no effect and ±100 for the full control effect
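Pol eta at 10 nM preincubated with compounds 15 min at room temperature; reaction started with fluorescent substrate (50 nM final) and read kinetically at 0 and 10 min.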
POLI inh = qHTS for Inhibitors of Polymerase Iota. Pol iota fluorescent replication assay, 10 min. Potency, µM (series often up to 115 µM), for inactives: at the highest dose activity, negative = inhibition, most hits filed as inhibitors. hit rate 1% among 390,000. AID 588590, 2011; note: potency is the fitted concentration of half-maximal effect
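Fluorescent replication assay read twice, at 0 min and 10 min after adding 50 nM (final) substrate. Enzyme (10 nM) and compounds were first incubated 15 min at room temperature; enzyme-free buffer wells were negative controls.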
PI5P4K alpha inh = qHTS for Inhibitors of phosphatidylinositol 5-phosphate 4-kinase (PI5P4K); AID 652105, 2013; hit rate 1.2% among 330,000; max response, %; Phosphatidylinositol 5-phosphate 4-kinase type-2 alpha (Homo sapiens), P48426; PI5P4Kalpha enzyme, ADP-Glo luminescence, 60 min; stronger effect = lower value; active = max response of -50% or lower; inconclusive = between -30% and -50%; inactive = -30% or higher; note: value at the top dose of about 77 µM; % is set by controls: 0 for no effect and ±100 for the full control effect
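ADP-Glo luminescence end-point after a 60 min room-temperature kinase reaction. PI5P4Kalpha and substrate in HEPES pH 7.4 buffer with EGTA, 0.1% CHAPS and 5% DMSO; ATP at 5 microM final.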
Pol beta inh = qHTS Assay for Inhibitors of DNA Polymerase Beta; hit rate 1.3% among 340,000; Pol beta primer extension/strand displacement, fluorescence kinetic; P06746; Potency, µM (series often up to 114 µM), without a hit: at the highest dose activity change, negative = inhibition, most hits filed as inhibitors; AID 485314, 2010; note: potency is the fitted concentration of half-maximal effect; % is set by controls: 0 for no effect and ±100 for the full control effect
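Kinetic readout of DNA synthesis with strand displacement by Pol beta. Compound and 10 nM enzyme sit 15 min at room temperature; 50 nM substrate starts the reaction, read immediately and at 10 min.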
An asterisk follows results filed as active; ? = inconclusive; · = no result shown; [ ] = remark or other dose. Unless noted, calls come from the whole dose curve; as a rule, active = well fitted inhibition curve with a large enough effect; inconclusive = small, poorly fitted or top-dose-only effect, or another doubt; inactive = no such curve, though single readings can be large or run the other way.

SMILES	POLK inh	ALOX12 inh	POLH inh	POLI inh	PI5P4K alpha inh	Pol beta inh
CCOC(=O)[C@]12Cc3cc(C)ccc3[C@H]1N(C1CCCCC1)C(=O)c1ccccc12	·	50µM*	·	·	-9	·
O=C(Cc1ccc(F)cc1F)N1CCN(Cc2ccccc2)CC(O)C1 (stereo not drawn)	·	59%	·	·	·	·
CCCCC/C=C\C/C=C\C/C=C\C/C=C\CCCC(=O)NCc1ccoc1	7.9µM*	·	·	·	·	·
Cc1ccc2c(c1)N(N=O)CCC2	-2%	-21%	89µM*	27%	0	3%
Cc1ccc2c(C)cccc2c1	-5%	3%	1%	-11%	-71*	·
O=c1c2ccccc2nc(/C=C/c2ccccc2F)n1-c1ccccc1O	-20%[60.1 µM]	11µM*	-20%	?	-14	?
CCOc1cc(C=C2C(=O)NC(=O)NC2=O)ccc1OCC(=O)N1CCOCC1	-3%	-29%	-10%	12%	?	17%
CN(C)[C@@H]1C(=O)C(C(N)=O)=C(O)[C@]2(O)C(=O)C3=C(O)c4c(O)ccc(Cl)c4[C@](C)(O)[C@H]3C[C@@H]12	-7%[12 µM]	·	·	·	·	·
Cc1nn(CCC#N)c2c1P(=S)(N1CCCC1)OC(c1ccc(F)cc1)=N2 (stereo not drawn)	-2%	22µM*	-2%	18%	·	0%
N#Cc1c(/N=C/c2c(O)n(Cc3ccco3)c(=O)[nH]c2=O)sc2c1CCCC2	22µM*	-26%	14µM*	10µM*	·	32µM*
O=C(Cc1ccccc1)N1CCN(Cc2ccccc2Cl)CC1	-19%	233%	-6%	-11%	-3	-7%
O=C1NC(=S)NC(=O)C1=Cc1ccc(OCC(=O)N2CCCC2)cc1	-34%	?	?	?	-54*	50µM*
Oc1c(Br)cc(Br)cc1Br	-7%	-19%	-9%	1%	0	·
Cc1cc(C)cc(N2C(=O)NC(=O)/C(=C/c3cccn3-c3ccc(Cl)cc3)C2=O)c1	-5%	-14%	79µM*	?	-26	12%
COc1cc(C2SCC(=O)Nc3[nH]ncc32)ccc1OC(C)C (stereo not drawn)	·	10%	·	·	·	·
N#CC1=C(N)Oc2n[nH]c(-c3cccs3)c2C1c1ccsc1 (stereo not drawn)	-16%	?	?	-5%	-56*	?
Cc1c(C=C2C(=O)NC(=O)NC2=O)c(=O)n(-c2ccccc2)n1C	-21%	-17%	-16%	162%	-18	-13%
Cc1ccc(NC(=O)c2cn(Cc3ccccc3)nn2)c(C)c1	·	-14%	·	·	·	·
CC(C)NC(=O)OC[C@H]1C[C@@H]2CCN1C[C@@H]2c1cc(C2CCCC2)nc(-c2ccncc2)n1	·	28µM*	·	·	·	·
O=c1cc(-c2ccc(O)cc2)oc2c(C3O[C@H](CO)[C@@H](O)[C@H](O)[C@H]3O)c(O)cc(O)c12 (stereo partly drawn)	?	?	?	?	-73*	·
C=C[C@H]1CN2CC[C@H]1C[C@@H]2CNC(=O)c1ccc(F)c(Cl)c1	·	55%[176 µM]	·	·	·	·
Cn1cc(/C=C2\C(=O)NC(=O)N(c3ccccc3)C2=O)c2ccccc21	-19%	52%	25µM*	?	3	-7%
COC1C(=O)N(c2cccc(F)c2)C12CCNCC2 (stereo not drawn)	·	8%	·	·	·	·
Oc1c(Br)c(Br)c(Br)c(Br)c1Br	?	·	?	?	-60*	·
COc1ccccc1N1CCN(Cc2ccc3c(c2)OCO3)CC1	-1%	0.71µM*	-17%	-16%[58.9 µM]	5	·
SMILES	POLK inh	ALOX12 inh	POLH inh	POLI inh	PI5P4K alpha inh	Pol beta inh
CC(C)N1C[C@@H]2OCC(=O)N(CC3CC3)[C@@H]2C1	·	3%[176 µM]	·	·	·	·
COc1ccc2c(c1)C1(CCN(C(=O)c3ccc(C)c(F)c3)C1)C(=O)N2C (stereo not drawn)	·	33%	·	·	·	·
COc1ccccc1N1C(=O)NC(=O)/C(=C/c2ccc3c(c2)Cc2ccccc2-3)C1=O	-3%	?	-20%	?	?	1%
O=C(O)C1CN(CP(=O)(O)O)CCN1 (stereo not drawn)	-17%[60.1 µM]	?	·	·	·	·
Cc1ccc(/C=C2/C(=O)NC(=O)N(CCc3ccc(F)cc3)C2=O)s1	2%	?	2%	5%	?	39%
CCCCC(=O)N/N=C/c1c(O)n(CCc2ccccc2)c(=O)[nH]c1=O	-1%	0%	-5%	27%	-58*	-30%
CCCCC/C=C\C/C=C\C/C=C\C/C=C\CCCC(N)=O	2%[19.4 µM]	·	·	·	·	·
COc1ccc(CCNCc2ccc3c(c2)n(C)c(=O)n3C)cc1	0%	-10%	1%	7%	·	1%
O=c1[nH]c(=S)n(CCC2=CCCCC2)c(O)c1C=NCc1cccnc1	·	0%	·	·	·	24%
CCOc1ccc(CNCCc2c[nH]c3ccccc23)cc1OCC	·	-27%	·	·	·	·
Cc1nn2c(=O)cc(COC(=O)c3ccccc3NC(=O)c3cccs3)nc2s1	-3%[60.1 µM]	-14%	89µM*	4%	·	21%
COc1cc(C=C2C(=O)NC(=O)NC2=O)ccc1OS(=O)(=O)c1ccccc1[N+](=O)[O-]	-14%	?	-19%	?	-67*	20%
CC(=O)OC1(C)CCC2C3CCC4CC(=O)CCC4(C)C3CCC21C (stereo not drawn)	·	-16%	·	·	·	·
CN(C)c1ccc(C=C2C(=O)NC(=O)NC2=O)cc1	4%	?	-3%	?	?	·
CCN1CCCCC12Cc1ccccc1CN(C(=O)Cc1ccccc1)C2 (stereo not drawn)	·	6.3µM*	·	·	·	·
c1ccc(-c2nc(N3CCOCC3)s[n+]2-c2ccccc2)cc1	3%	32µM*	-10%	25%	-67*	30%
C[N+]1(C)C2CCC1CC(OC(=O)c1ccco1)C2 (stereo not drawn)	-3%	0%	-9%	-1%	0	51%
O=C(Cc1cccc(F)c1)N1CCN(C2CCN(Cc3cccnc3)C2=O)CC1 (stereo not drawn)	·	-9%	·	·	·	·
O=[N+]([O-])c1cccnc1N1CC2CCC(C1)N2CC(F)(F)F	·	6%[6.33 µM]	·	·	·	·
O=C(Nc1ccc2n(c1=O)C[C@H]1C[C@@H]2CN(C(=O)NC2CCCCC2)C1)c1ccco1	·	51%[176 µM]	·	·	·	·
N=C(N)c1ccc(-c2ccc(-c3ccc(C(=N)N)cc3)o2)cc1	13µM*	·	·	10µM*	·	·
CN(C)C(=S)SCC#N	·	-21%	·	·	·	·
CC(C)CCN1CCCC2(CC(c3cccnc3)=NO2)C1 (stereo not drawn)	·	4%[12.5 µM]	·	·	·	·
Clc1cccc(CNCCc2c[nH]c3ccccc23)c1	-13%	4.5µM*	-19%	115%	1	14%
CN(C)C1C(=O)C(C(N)=O)=C(O)C2(O)C(=O)C3=C(O)c4c(O)cccc4C(C)(O)C3C(O)C12 (stereo not drawn)	-4%	?	-9%	-8%	-54*	11µM*
O=C(NC1CC1)[C@H]1CN2CCC1C[C@@H]2Cn1cc(C2(O)CCCCC2)nn1 (stereo partly drawn)	·	65%[176 µM]	·	·	·	·

From PubChem
